Compound activity: PubChem BioAssay, The Scripps Research Institute Molecular Screening Center
PAFAH2 FP inh – PAFAH2 (human) inhibition; recombinant PAFAH2, FP-rhodamine activity probe, fluorescence polarization; inhibition, % at 3.39 µM; 340,000 tested, 0.99% active; AID 492956;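 active = inhibition above the mean over all tested compounds plus 3 SD, cut at about 30% in these data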;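 note: inhibitors block probe labeling of enzyme so polarization drops; 0% = enzyme with DMSO and 100% = wells lacking PAFAH2 protein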
PAFAH1B3 inh – blocks human PAF acetylhydrolase 1B catalytic subunit 3 | AID 492972 | Q15102 | 340,000 tested, 0.28% active | recombinant PAFAH1B3, FP-rhodamine probe, fluorescence polarization | inhibition, % at 3.39 µM;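 active = inhibition above the screen-wide average of all tested compounds plus 3 SD, cut at about 25% in these data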;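 note: 0% = enzyme with DMSO only and 100% = wells lacking PAFAH1B3 protein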
LYPLA1 inh – counter-screen for PME1 inhibitors: inhibitors of human LYPLA1; recombinant LYPLA1, FP-Rh probe fluorescence polarization; 320,000 tested, 0.16% active; inhibition, % at 5.9 µM; O75608;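 active = inhibition above the mean of all tested compounds plus 3 SD, set per campaign, cut at about 14% in these data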;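 note: inhibitors block serine hydrolase probe labeling of LYPLA1 so polarization falls; 0% = enzyme with DMSO and 100% = wells lacking LYPLA1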
pPAFAH FP inh – pPAFAH (human) enzyme inhibition. inhibition, % at 3.39 µM. AID 463082. 330,000 tested, 1.5% active. Q13093. recombinant pPAFAH, FP-rhodamine probe fluorescence polarization;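 active = inhibition above the mean inhibition across the screen plus 3 SD, cut at about 25% in these data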;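 note: inhibitors block binding of the rhodamine activity-based probe so polarization drops; 0% = enzyme with DMSO and 100% = wells lacking pPAFAH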
Target sequence (Q13093 whole entry, looked up): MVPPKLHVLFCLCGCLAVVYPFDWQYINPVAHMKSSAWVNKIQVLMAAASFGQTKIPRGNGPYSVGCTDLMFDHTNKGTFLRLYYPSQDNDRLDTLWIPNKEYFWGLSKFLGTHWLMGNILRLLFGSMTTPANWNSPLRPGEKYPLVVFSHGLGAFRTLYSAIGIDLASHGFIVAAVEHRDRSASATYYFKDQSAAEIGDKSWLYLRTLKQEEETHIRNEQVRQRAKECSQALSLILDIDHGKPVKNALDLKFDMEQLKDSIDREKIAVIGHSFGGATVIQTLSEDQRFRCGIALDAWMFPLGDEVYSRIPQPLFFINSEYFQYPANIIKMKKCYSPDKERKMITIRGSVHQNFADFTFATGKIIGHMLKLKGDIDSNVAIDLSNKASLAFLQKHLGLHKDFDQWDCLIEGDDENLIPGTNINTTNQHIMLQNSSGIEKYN
PAFAH1B2 inh – blocks human PAF acetylhydrolase 1b catalytic subunit 2; P68402; recombinant PAFAH1B2, FP-rhodamine activity probe, fluorescence polarization; inhibition, % at 3.39 µM; 340,000 tested, 1.2% active; AID 492953;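 active = inhibition above the mean of all tested compounds plus 3 SD, cut at about 24% in these data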;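 note: 0% = enzyme with DMSO and 100% = wells lacking PAFAH1B2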
LYPLA2 counter – counter-screen for PME1 inhibitors: inhibitors of human LYPLA2; recombinant LYPLA2, FP-Rh probe fluorescence polarization; AID 2177; inhibition, % at 5.9 µM; 320,000 tested, 0.38% active; O95372;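 active = inhibition above the screen-wide mean plus 3 SD, limit set per campaign, cut at about 26% in these data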;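 note: 0% = LYPLA2 with DMSO and 100% = wells lacking LYPLA2 enzyme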
pPAFAH confirm – confirmation of human plasma PAF acetylhydrolase (pPAFAH) inhibitors; shares compounds with pPAFAH FP inh; recombinant pPAFAH, FP-Rh probe fluorescence polarization; inhibition, % at 3.39 µM; 2,300 tested, 72% active; AID 463230;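 active = mean inhibition of the triplicate above the hit cutoff set for the earlier primary screen, cut at about 25% in these data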;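 note: 0% = enzyme with DMSO and 100% = wells lacking pPAFAH enzyme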
* = called active by the depositor; nt = no result given. Most compounds without a hit are left out; they make up all but 2.9% or so of the library.

SMILES	PAFAH2 FP inh	PAFAH1B3 inh	LYPLA1 inh	pPAFAH FP inh	PAFAH1B2 inh	LYPLA2 counter	pPAFAH confirm
O=C(O)CC(CCc1ccccc1)OC1OC(CO)C(O)C(O)C1O (stereo unspecified)	39*	25	-12	74*	18	-10	34*
CCCCn1c(N)c(N(CCOC)C(=O)COc2ccc(OCC)cc2)c(=O)[nH]c1=O	5	4	2	6	-2	0	nt
O=C(C1CCCCN1S(=O)(=O)c1ccccc1[N+](=O)[O-])N1CCCCC1 (stereo unspecified)	-4	3	0	0	1	4	nt
COc1cccc(/C=C2/Sc3ccc(C(=O)NCCN4CCCCCC4)cc3NC2=O)c1	-5	-2	-4	37*	4	-5	44*
O=C1CC(CSc2ccc(Cl)cc2)=NN1	nt	nt	0	15	nt	1	nt
CCc1cc(=O)oc2cc(C)c(CN3CCCC3)c(O)c12	23	-4	-12	64*	2	-9	21
OCCOCCNc1ncnc2c1c(-c1ccccc1)cn2-c1ccccc1	1	6	3	35*	3	10	22
CCN(c1ccccc1)S(=O)(=O)c1cccc(C(=O)NCC(c2ccco2)N2CCCCC2)c1 (stereo unspecified)	4	-2	nt	nt	5	nt	nt
C/C(=N\NC(=O)c1cc2ccccc2cc1O)c1ccccn1	1	9	-9	48*	5	6	-2
CC1(C)Cc2c(cnn2-c2cccc(F)c2)C(NC(=O)c2ccc[n+]([O-])c2)C1 (stereo unspecified)	-3	10	nt	nt	3	nt	nt
Cc1c(N/C(=N/S(=O)(=O)c2ccc(Cl)cc2)c2ccccc2)c(=O)n(-c2ccccc2)n1C	nt	nt	-3	82*	nt	-2	-7
Cc1ccc(NC(=S)N(CCN(C)C)C(C)c2ccco2)cc1C (stereo unspecified)	8	4	-5	38*	0	-11	2
COc1ccc(-c2nnn(Cc3nc(N)nc(N4CCOCC4)n3)n2)cc1OC	-1	2	2	1	3	3	nt
Nc1c(-c2ccccc2Cl)cnn1-c1cccc([N+](=O)[O-])c1	-5	-3	2	3	0	6	nt
CCN(CC)c1ccc(NC(=O)CSc2nc3nc(C)cc(C)c3c(=O)[nH]2)cc1	15	5	1	15	7	1	nt
O=c1oc2ccccc2cc1-c1nc2ccccc2o1	7	8	-2	2	-1	0	nt
Oc1ccc(/C=N/N=C(c2ccccc2)c2ccccc2)c(O)c1O	3	21	-11	59*	1	-15	83*
O=C(NC1CCCC1)c1ccc2nc(-c3ccco3)c(-c3ccco3)nc2c1	38*	14	-12	68*	16	-9	34*
CC(=O)Nc1cccc(NC(=O)CCN2C(=O)c3ccccc3S2(=O)=O)c1	4	3	5	53*	-1	4	3
O=C(C1CCC(CNc2c(N3CCCCC3)c(=O)c2=O)CC1)N1CCN(C2CCCCC2)CC1 (stereo unspecified)	-3	0	2	-1	5	10	nt
Cc1cccc(NC(=O)CSc2nnc(-c3ccco3)c(-c3ccco3)n2)c1C	41*	5	-5	35*	12	2	21
CCOc1ccccc1-n1nnnc1SCC(=O)OC	-1	-1	-1	1	1	2	nt
C=C1CCN([C@@H](CC(C)C)C(=O)NCCC(C)C)S(=O)(=O)c2ccccc21	2	6	-1	-1	3	1	nt
COc1ccc(CC(=O)NCC(=O)N=Nc2c(O)[nH]c3ccccc23)cc1	5	10	0	2	5	6	nt
O=C(NCc1ccco1)c1cccc2c1C(=O)c1ccc(/C=C/c3ccccc3)cc1S2(=O)=O	4	1	nt	39*	3	nt	32*
SMILES	PAFAH2 FP inh	PAFAH1B3 inh	LYPLA1 inh	pPAFAH FP inh	PAFAH1B2 inh	LYPLA2 counter	pPAFAH confirm
CN(c1ccccc1)S(=O)(=O)c1cccc(C(=O)NCCc2ccc(O)c(O)c2)c1	8	7	-1	37*	1	7	43*
COc1ccc(NC(=O)CSc2nc3nc(C)cc(C)c3c(=O)[nH]2)cc1	-1	1	-2	69*	4	-5	2
Oc1ccc2ccccc2c1-c1sc(Nc2ccccc2)n[n+]1-c1ccc(F)cc1	-6	9	-2	3	-5	0	nt
CCOc1ccc(C2c3c(oc4ccccc4c3=O)C(=O)N2c2ccc(C)cn2)cc1OC (stereo unspecified)	1	2	-4	2	1	-3	nt
O=C(O/N=C1/CCCc2occc21)c1ccc(F)cc1	15	5	1	10	6	2	nt
C=CCOc1ccc(C(c2c(C(=O)O)[nH]c3ccccc23)c2c(C(=O)O)[nH]c3ccccc23)cc1	55*	8	2	44*	66*	8	30*
CCOP(=O)(O)c1ccccc1OCCOCCOc1ccccc1P(=O)(O)OCC	0	5	1	8	1	8	nt
O=C(O)c1ccc(N/N=C/c2ccc(-c3ccc(Cl)cc3Cl)o2)cc1	21	11	11	51*	11	10	47*
Cc1ccc([N+](=O)[O-])cc1-c1[nH]c(-c2ccc(O)c(O)c2)nc1-c1ccccc1	-2	19	-11	65*	3	-9	83*
O=C(Cn1cc(C(F)(F)F)cc(Cl)c1=O)Nc1cc(S(=O)(=O)N2CCOCC2)ccc1Cl	-1	10	5	-2	1	4	nt
Oc1ccc(/C=N/Nc2ccnc3cc(Cl)ccc23)c(O)c1O	35*	48*	-7	44*	37*	1	57*
COc1ccc(CCNC(=O)c2ccc(=O)[nH]c2)cc1	3	1	0	0	3	1	nt
C=CCSC1=N/C(=C\C=C\c2ccco2)C(=O)S1	33*	13	3	61*	6	4	18
Cc1[nH]c2ccccc2c1C(=O)CSC(=S)N(C)C	0	-1	-4	-4	-3	0	nt
CC(OC(=O)c1ccc(NC(=O)CC#N)cc1)C(=O)Nc1nc(-c2ccccc2)cs1 (stereo unspecified)	-55	-42	-20	53*	-26	-45	-18
Cc1ccc(NC(=O)c2ccc(Nc3c([N+](=O)[O-])cc([N+](=O)[O-])cc3[N+](=O)[O-])cc2)cc1	9	27*	-2	52*	14	12	51*
CC(=O)Nc1ccc(N2C(=O)c3cccc(NC(C)=O)c3C2=O)cc1	-12	8	-1	-3	6	-4	nt
CCn1c2ccccc2c2cc(NC(=O)CN(C)CC(=O)Nc3ccc(N4CCOCC4)cc3)ccc21	1	4	-1	38*	5	5	39*
CC(=O)N1CCN(c2ccc(Nc3nc(C)nc4c3oc3ccccc34)cc2)CC1	2	2	3	40*	6	5	34*
CCOC(=O)c1sc(S(C)(=O)=O)c2c1CCc1conc1-2	nt	nt	1	4	nt	-3	nt
